Reference: the supplement of paper PMC11732987, “Enantioselective OTUD7B fragment discovery through chemoproteomics screening and high-throughput optimisation” (Communications Chemistry, 2025)

Tests used:
Test in all cases: log2 ratio of Biotin-Ahx-Ub-VS probe labelling (fragment/DMSO); higher = less target engagement (more negative = stronger competition), active = hit call of the paper (q ≤ 0.05, log2 ratio ≤ -1)
Settings in all cases: compound concentration: 200 uM; treatment time: 3 h
USP42 = biological target: T1, USP42 (UniProt Q9H9J4)
T1 sequence (whole entry): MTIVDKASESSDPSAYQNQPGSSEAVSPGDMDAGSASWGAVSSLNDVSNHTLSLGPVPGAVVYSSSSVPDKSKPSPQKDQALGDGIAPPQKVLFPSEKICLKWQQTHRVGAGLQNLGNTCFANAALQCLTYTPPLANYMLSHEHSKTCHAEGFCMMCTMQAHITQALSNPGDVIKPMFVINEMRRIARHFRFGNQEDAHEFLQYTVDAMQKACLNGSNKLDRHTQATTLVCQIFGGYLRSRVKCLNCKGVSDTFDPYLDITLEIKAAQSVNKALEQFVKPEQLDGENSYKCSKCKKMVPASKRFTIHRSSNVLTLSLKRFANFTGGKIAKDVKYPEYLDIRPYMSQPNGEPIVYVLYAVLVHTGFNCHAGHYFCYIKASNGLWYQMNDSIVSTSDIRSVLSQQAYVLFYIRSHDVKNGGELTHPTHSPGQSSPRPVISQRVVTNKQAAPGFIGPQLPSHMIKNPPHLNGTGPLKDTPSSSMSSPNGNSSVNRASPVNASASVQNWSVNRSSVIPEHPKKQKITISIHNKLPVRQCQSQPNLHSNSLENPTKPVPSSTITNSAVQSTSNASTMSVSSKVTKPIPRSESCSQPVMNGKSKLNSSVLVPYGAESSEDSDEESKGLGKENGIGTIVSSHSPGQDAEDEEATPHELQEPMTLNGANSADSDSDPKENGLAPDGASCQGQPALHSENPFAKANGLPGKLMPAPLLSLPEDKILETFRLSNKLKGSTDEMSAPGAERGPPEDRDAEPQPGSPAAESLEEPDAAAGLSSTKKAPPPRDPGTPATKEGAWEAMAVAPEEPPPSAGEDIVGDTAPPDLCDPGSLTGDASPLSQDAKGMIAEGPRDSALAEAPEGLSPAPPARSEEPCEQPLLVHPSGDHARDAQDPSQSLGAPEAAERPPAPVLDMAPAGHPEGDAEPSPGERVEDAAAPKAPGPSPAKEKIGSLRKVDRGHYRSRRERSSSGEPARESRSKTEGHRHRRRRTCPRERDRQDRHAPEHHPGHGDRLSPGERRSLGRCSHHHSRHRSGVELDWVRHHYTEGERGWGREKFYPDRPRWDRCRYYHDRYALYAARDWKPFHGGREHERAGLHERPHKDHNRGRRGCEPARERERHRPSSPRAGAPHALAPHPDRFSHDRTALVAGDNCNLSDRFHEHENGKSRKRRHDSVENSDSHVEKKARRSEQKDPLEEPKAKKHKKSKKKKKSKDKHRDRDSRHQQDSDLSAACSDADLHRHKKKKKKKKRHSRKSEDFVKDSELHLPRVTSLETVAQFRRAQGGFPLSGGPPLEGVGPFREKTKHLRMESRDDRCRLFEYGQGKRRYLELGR
Method in brief: (§1)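 Labelled DUBs from HEK293T lysate were NeutrAvidin-enriched, digested with LysC and trypsin, and run by diaPASEF LC-MS/MS. Before that, each 495 µg sample in Tris/CHAPS/IGEPAL buffer with protease inhibitors was treated in triplicate with fragment at 200 µM or vehicle for 3 h, then with Biotin-Ahx-Ub-VS at 0.5 µM final for 1 h. Values are average log2 ratios of fragment over vehicle by unpaired t-test, based on global-median-normalised Spectronaut label-free quantities from proteins with ≥2 unique peptides.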

USP46 = USP46 (UniProt P62068)
USP46, sequence (P62068 whole entry): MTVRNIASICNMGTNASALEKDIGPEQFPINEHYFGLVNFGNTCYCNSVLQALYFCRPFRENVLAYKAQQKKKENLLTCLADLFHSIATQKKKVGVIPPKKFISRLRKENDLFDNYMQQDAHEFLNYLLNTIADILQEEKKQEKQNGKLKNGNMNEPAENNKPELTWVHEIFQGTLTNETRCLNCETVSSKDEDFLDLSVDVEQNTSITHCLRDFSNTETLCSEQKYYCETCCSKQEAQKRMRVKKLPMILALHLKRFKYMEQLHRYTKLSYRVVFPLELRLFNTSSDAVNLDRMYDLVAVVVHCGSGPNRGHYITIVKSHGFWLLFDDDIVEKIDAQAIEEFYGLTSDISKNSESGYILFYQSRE
Method in brief: as §1

USP47 = biological target: T2, USP47 (UniProt Q96K76)
T2 sequence (whole entry): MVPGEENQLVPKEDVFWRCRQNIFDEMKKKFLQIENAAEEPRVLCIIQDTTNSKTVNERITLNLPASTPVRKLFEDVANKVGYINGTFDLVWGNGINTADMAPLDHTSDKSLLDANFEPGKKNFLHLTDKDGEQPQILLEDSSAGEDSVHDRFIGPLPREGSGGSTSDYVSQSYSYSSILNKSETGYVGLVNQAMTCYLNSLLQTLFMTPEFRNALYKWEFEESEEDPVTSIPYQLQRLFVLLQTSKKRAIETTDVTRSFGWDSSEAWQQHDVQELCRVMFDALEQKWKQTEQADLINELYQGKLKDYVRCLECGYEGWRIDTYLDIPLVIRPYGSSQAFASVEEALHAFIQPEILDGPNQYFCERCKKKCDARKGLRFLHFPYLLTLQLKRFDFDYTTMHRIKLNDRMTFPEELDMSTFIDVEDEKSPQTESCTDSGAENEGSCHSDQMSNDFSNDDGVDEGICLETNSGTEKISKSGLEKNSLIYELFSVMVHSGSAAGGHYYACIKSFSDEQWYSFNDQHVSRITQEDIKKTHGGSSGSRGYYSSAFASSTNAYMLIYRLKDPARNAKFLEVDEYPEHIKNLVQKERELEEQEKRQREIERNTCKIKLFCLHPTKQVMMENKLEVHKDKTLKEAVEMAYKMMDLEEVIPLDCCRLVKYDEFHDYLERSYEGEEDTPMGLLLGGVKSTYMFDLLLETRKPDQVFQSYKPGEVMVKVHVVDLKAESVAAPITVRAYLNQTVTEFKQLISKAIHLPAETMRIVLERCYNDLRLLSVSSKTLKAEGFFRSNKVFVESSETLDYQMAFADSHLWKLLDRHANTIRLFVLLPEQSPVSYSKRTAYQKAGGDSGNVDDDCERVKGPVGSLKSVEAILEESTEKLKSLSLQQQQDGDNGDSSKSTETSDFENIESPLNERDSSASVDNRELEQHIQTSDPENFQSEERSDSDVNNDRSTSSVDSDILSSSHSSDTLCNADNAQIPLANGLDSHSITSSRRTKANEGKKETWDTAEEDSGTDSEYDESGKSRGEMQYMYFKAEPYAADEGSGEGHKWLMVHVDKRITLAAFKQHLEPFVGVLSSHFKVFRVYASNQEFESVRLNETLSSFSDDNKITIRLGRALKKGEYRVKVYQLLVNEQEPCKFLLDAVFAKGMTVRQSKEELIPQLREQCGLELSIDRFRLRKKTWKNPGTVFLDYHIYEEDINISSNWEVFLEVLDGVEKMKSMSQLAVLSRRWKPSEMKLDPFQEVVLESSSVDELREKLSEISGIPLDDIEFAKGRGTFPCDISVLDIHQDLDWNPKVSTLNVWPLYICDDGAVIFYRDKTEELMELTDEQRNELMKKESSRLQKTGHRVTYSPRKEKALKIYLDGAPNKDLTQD
Method in brief: as §1

USP48 = biological target: T3, USP48 (UniProt Q86UV5)
T3 sequence (whole entry): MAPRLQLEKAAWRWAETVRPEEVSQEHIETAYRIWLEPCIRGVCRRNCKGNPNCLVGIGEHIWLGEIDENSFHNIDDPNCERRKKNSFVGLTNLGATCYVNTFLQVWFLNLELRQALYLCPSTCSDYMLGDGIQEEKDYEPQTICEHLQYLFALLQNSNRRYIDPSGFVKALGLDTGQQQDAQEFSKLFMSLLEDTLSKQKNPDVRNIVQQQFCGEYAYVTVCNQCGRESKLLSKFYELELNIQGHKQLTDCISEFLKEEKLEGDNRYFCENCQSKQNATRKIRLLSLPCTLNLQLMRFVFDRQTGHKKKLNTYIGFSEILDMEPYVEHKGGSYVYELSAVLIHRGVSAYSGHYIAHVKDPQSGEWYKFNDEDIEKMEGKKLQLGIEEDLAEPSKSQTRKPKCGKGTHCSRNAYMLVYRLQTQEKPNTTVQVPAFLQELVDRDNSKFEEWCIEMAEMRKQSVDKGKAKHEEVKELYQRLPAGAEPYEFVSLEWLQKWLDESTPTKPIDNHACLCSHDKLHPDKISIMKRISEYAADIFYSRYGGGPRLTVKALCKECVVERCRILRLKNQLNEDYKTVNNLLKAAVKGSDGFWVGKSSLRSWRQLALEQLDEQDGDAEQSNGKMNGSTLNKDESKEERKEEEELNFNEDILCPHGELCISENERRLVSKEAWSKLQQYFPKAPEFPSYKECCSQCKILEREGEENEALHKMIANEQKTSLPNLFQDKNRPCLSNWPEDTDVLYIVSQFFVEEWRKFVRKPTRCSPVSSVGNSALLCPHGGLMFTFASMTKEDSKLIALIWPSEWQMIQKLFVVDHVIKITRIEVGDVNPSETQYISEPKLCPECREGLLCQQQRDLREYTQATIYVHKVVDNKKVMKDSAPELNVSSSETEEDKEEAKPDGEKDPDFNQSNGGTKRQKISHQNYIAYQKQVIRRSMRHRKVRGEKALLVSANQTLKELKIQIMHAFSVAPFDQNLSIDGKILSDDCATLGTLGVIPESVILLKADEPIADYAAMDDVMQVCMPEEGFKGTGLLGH
Method in brief: as §1

USP5 = biological target: T4, USP5 (UniProt P45974)
T4 sequence (whole entry): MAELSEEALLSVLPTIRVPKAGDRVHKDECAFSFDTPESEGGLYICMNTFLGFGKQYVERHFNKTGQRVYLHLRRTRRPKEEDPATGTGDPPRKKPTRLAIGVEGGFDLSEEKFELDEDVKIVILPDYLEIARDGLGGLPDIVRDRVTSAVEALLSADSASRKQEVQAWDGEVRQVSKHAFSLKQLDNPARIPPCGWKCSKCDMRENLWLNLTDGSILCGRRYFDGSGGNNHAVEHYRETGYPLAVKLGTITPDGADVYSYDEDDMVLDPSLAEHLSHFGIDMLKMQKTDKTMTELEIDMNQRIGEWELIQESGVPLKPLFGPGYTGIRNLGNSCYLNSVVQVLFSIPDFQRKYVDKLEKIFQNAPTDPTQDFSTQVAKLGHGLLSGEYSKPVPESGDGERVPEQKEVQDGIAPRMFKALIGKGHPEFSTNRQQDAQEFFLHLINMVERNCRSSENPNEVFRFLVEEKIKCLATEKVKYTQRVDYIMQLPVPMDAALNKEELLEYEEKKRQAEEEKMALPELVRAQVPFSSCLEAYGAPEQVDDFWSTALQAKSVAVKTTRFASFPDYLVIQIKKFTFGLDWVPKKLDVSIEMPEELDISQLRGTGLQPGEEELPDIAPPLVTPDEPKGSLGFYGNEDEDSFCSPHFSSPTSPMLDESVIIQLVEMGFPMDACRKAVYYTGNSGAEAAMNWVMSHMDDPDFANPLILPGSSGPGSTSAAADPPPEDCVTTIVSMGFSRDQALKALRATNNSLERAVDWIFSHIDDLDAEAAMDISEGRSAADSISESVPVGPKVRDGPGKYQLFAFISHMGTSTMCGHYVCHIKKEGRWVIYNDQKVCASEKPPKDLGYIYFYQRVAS
Method in brief: as §1

USP54 = USP54 (UniProt Q70EL1)
USP54, sequence (Q70EL1 whole entry): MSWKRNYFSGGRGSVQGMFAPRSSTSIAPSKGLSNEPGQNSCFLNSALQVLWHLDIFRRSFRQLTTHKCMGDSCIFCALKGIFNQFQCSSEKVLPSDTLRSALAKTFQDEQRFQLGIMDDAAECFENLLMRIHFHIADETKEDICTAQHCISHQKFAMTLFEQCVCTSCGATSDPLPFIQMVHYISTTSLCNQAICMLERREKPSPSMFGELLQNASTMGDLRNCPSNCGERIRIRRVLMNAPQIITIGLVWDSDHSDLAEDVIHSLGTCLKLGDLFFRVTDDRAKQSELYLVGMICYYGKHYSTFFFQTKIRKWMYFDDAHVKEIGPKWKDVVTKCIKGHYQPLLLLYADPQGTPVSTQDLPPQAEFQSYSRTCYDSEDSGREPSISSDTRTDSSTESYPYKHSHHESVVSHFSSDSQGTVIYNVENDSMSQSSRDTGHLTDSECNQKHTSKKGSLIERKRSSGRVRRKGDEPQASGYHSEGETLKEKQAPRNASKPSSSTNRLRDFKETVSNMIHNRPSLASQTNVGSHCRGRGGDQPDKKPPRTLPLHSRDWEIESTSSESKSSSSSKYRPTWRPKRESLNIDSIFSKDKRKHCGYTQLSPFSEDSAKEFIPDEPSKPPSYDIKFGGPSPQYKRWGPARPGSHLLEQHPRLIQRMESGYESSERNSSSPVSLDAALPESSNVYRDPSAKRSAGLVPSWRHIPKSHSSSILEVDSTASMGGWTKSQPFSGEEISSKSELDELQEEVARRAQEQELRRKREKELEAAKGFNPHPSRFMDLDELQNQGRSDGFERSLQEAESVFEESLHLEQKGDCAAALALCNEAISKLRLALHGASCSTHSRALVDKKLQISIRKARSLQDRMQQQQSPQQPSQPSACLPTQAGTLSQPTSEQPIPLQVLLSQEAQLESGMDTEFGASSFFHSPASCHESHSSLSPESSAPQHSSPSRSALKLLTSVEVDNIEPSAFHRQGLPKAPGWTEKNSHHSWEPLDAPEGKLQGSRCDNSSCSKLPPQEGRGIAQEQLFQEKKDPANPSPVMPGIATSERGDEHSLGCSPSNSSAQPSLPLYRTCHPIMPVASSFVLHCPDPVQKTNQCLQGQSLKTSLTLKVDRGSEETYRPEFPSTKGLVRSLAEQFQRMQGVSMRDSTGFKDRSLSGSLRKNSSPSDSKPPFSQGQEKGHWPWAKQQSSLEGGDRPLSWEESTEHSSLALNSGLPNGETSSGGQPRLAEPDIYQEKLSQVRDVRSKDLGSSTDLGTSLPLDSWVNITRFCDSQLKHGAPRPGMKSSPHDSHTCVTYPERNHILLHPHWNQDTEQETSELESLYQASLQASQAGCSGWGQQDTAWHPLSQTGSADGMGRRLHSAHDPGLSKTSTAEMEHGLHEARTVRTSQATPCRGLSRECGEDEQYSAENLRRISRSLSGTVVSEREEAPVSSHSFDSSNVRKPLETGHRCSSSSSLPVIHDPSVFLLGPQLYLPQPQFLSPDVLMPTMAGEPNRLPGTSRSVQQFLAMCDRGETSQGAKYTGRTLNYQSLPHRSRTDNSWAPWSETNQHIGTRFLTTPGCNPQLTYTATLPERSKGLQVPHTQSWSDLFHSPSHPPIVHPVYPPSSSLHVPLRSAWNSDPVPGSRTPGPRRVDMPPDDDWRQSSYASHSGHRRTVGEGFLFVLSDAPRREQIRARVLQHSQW
Method in brief: as §1

USP7 = USP7 (UniProt Q93009)
Method in brief: as §1

USP8 = biological target: T5, USP8 (UniProt P40818)
T5 sequence (whole entry): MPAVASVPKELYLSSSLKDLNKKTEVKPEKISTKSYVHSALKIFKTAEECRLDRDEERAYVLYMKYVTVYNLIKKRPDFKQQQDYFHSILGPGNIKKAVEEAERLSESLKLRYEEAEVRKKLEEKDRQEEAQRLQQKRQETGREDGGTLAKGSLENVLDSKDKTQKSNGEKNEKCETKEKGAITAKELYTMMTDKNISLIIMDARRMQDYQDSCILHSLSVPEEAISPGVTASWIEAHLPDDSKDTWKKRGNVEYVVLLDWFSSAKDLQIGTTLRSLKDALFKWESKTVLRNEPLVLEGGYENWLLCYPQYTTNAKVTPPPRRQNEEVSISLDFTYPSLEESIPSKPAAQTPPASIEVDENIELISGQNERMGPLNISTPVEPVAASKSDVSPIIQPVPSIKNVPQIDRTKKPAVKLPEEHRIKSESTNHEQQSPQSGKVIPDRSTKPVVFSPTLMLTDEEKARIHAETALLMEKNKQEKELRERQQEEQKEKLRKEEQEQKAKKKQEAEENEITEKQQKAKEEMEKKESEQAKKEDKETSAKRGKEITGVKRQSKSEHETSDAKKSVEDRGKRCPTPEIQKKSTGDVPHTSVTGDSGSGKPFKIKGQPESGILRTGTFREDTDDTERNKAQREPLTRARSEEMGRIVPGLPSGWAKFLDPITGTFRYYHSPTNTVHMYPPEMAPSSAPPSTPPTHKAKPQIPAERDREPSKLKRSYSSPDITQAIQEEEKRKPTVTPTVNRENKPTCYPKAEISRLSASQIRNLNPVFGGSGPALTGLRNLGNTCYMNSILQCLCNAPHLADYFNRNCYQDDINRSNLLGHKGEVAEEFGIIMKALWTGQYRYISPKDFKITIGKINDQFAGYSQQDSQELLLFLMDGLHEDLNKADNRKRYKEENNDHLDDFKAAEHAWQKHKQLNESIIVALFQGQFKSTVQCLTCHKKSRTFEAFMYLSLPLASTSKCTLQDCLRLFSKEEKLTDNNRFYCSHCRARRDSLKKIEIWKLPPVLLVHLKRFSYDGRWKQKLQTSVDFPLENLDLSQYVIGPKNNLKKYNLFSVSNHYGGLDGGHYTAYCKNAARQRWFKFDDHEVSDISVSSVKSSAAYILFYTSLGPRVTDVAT
Method in brief: as §1

USP9X = USP9X (UniProt Q93008)
USP9X, sequence (Q93008 whole entry): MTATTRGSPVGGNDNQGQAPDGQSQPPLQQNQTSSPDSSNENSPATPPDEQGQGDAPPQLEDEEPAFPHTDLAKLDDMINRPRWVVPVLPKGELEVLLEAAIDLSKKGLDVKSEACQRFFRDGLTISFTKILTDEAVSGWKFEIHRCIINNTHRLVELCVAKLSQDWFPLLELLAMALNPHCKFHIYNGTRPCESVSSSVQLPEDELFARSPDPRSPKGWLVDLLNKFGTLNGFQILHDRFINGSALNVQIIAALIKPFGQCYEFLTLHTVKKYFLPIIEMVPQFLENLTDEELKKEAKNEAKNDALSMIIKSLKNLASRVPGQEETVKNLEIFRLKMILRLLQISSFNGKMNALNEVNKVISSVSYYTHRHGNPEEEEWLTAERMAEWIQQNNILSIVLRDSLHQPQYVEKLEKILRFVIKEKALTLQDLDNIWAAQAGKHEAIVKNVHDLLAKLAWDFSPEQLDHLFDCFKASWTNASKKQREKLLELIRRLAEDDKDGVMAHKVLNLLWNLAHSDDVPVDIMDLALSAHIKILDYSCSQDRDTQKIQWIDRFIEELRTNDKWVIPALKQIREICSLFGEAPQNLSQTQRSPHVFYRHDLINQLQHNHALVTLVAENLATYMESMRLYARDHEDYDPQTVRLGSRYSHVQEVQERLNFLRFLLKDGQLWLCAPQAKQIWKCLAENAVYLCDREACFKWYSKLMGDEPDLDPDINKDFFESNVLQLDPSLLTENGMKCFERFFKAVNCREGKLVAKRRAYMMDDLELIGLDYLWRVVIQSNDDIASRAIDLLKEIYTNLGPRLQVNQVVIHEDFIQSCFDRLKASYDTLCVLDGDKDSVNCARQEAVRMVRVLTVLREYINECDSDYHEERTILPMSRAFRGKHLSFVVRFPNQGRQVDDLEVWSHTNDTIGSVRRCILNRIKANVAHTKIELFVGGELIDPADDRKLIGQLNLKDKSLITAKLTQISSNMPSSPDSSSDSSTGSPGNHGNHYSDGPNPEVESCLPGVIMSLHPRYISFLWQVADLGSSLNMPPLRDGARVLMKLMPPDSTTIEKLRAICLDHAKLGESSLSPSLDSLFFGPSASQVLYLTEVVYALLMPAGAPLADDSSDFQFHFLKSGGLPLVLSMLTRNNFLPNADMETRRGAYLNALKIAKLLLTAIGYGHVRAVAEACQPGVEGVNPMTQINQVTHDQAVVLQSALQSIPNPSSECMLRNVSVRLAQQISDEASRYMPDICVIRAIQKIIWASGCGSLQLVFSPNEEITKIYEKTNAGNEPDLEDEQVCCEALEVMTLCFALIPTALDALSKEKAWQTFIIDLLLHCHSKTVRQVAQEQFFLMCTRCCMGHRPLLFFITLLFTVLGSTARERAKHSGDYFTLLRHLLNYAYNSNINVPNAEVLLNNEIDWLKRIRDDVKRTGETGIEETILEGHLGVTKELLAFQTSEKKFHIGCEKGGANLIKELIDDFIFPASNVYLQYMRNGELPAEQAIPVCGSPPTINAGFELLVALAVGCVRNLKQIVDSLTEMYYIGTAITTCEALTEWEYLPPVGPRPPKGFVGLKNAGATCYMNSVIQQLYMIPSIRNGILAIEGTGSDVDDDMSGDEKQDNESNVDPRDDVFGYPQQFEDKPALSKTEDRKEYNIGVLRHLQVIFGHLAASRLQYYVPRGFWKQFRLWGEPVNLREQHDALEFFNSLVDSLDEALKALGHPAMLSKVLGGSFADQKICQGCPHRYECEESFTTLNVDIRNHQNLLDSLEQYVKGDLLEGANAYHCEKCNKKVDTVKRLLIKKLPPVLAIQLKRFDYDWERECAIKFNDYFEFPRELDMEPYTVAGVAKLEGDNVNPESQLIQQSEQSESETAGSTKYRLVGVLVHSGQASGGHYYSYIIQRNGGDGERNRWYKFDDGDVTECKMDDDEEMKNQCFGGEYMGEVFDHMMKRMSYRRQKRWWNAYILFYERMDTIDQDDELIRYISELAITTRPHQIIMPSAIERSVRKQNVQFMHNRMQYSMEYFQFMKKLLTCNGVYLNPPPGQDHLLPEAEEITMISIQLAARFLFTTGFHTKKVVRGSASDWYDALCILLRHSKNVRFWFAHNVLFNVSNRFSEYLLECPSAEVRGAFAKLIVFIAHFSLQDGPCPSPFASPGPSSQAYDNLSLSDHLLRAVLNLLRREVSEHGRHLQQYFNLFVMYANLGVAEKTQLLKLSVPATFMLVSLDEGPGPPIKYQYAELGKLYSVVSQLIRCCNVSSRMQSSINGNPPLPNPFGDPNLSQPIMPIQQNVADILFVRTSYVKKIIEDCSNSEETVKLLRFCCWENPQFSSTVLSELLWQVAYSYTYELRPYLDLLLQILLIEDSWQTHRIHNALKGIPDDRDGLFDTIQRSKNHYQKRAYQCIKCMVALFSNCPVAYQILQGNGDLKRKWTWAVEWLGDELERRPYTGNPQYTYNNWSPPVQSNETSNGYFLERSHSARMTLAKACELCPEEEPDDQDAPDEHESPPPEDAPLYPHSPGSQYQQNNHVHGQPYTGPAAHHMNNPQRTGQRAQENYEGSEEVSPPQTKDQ
Method in brief: as §1

UniProt O00487 = biological target: UniProt O00487
UniProt O00487, sequence (O00487 whole entry): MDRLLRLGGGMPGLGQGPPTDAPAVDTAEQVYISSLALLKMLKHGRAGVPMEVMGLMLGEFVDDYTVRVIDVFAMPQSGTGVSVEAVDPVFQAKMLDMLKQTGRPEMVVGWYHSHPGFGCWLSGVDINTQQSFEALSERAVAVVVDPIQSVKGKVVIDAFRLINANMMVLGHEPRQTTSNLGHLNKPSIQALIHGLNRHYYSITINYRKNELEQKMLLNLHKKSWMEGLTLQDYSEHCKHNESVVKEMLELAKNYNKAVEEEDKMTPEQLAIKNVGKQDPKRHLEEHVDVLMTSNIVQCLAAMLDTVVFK
Method in brief: as §1

Measured: log2 ratio of Biotin-Ahx-Ub-VS probe labelling

CS(=O)(=O)c1ccc(CNC(=O)CCl)cc1
inactive: USP42 0.283 | USP46 -0.122 | USP47 -0.0551 | USP48 -0.0444 | USP5 -0.111 | USP54 0.392 | USP7 -0.145 | USP8 -0.0148 | USP9X -0.103 | UniProt O00487 -0.101
